Each structure is given as a SMILES string. The source made the active and inactive calls. The rule behind the calls is not given here.

Experimental findings from PubChem BioAssay are described below.

The test in a line: Brca1-Bard1 BiLC signal decrease – luminescence, single concentration, counter-screen for Mdm2/MdmX interaction inhibitor project, confirmation (AID 504668). Particulars: Brca1/Bard1 bimolecular luciferase complementation counterscreen, at 8 µM, active compounds read high. Background: Counterscreens check selectivity or assay interference.
For `O=C(/C=C/c1ccc2ccccc2n1)N1CCN(S(=O)(=O)c2ccc(F)cc2)CC1`, the inhibition (as a rule, how much of the control response was suppressed) was 35.1% (active). With `CC(C)(C)c1cc(NCCCn2ccnc2)n2ncc(-c3ccc(Cl)cc3)c2n1`, the inhibition was 34.9% (active). `CCCOc1ccc(/C=N/Nc2cc(N3CCOCC3)ncn2)c(O)c1`: the inhibition was 23.7% (active). As to `N=c1c2c(-c3ccccc3)c(-c3ccccc3)n(Cc3ccco3)c2ncn1Cc1ccccc1`, the inhibition was 23% (active). In the case of `COc1ccc2cc(C(=O)N/N=C/c3sc4ccccc4c3O)ccc2c1`, the inhibition was 32.4% (active).

Regarding `C(=N\Nc1nc2ccccc2[nH]1)/c1cccc2nccnc12`, the inhibition is 31.8% (active). `CN(C)CCCNC(=S)NCC(c1ccc(Cl)cc1Cl)c1c[nH]c2ccccc12` (centres undefined): the inhibition was 29.2% (active).

In the case of `Cc1cc(C)c2nc(N3CCC(C(=O)NCCCN4CC(C)CC(C)C4)CC3)sc2c1` (centres undefined), the inhibition was 32.3% (active).

Regarding `O=[N+]([O-])c1ccc2ncnc(Nc3ccc4c(c3)OCCO4)c2c1`, the inhibition was 29.6% (active). With `CCCC(=O)NC(c1ccco1)c1cc(Cl)c2cccnc2c1O` (centres undefined), the inhibition was 23.3% (active). For `COc1ccc(C)cc1Nc1n[n+](-c2ccccc2)c(-c2c(OC)ccc3ccccc23)s1`, the inhibition was 29% (active).

In the case of `O=C(Nc1ccc(-c2nc3ccc(NC(=O)c4cccs4)cc3[nH]2)cc1)c1cccs1`, the inhibition is 33.7% (active).

On to `COc1ccc2cc3c(N)nn(C(=O)c4cccc([N+](=O)[O-])c4)c3nc2c1`, for which the inhibition is 32.1% (active).

In the case of `Cc1cc(Nc2cccc([N+](=O)[O-])c2)n2c(nc3ccccc32)c1C#N`, the inhibition was 30.7% (active).

With `ClC(Cl)(Cl)c1nc2ccccc2n2nncc12`, the inhibition is 31.8% (active).

With `O=[N+]([O-])c1ccc(N=Nc2ccc(O)cc2O)cc1`, the inhibition was 29.5% (active). On to `CCOC(=O)C(CC)(CC)C(=O)/C=C/c1cccc(Br)c1`, for which the inhibition is 29.2% (active). In the case of `Cc1cc(C(=O)CCl)c(C)n1CCc1ccc(Cl)cc1`, the inhibition was 30.7% (active). The value for `COc1cc(OC)cc(C(=O)Oc2c(CN3CCOCC3)cc(Cl)c3cccnc23)c1` was 33.8% (active); that for `CC(C)c1cc(C(=O)NC2CCCc3c2cnn3-c2ccccc2F)no1` (centres undefined) was 29.3% (active); that for `O=C(CCc1ccccc1)N/N=C/c1cc(Br)ccc1O` was 26.9% (active).

Take `CC(NC(=O)CN(c1cccc(C(F)(F)F)c1)S(=O)(=O)c1ccc(Cl)c([N+](=O)[O-])c1)c1ccccc1` (centres undefined): the inhibition was 35.1% (active). Take `COc1ccc2cc1Oc1ccc(cc1)C[C@H]1c3c(cc4c(c3Oc3cc5c(cc3OC)CCN(C)[C@@H]5C2)OCO4)CCN1C`: the inhibition is 31.6% (active). On to `C=CCNC(=S)N/N=C(\C)c1ccccn1`, for which the inhibition is 31.6% (active). Turning to `Cc1ccc(S(=O)(=O)c2nc(S(=O)(=O)c3ccccc3)sc2N2CCN(C)CC2)cc1`, the inhibition was 23.7% (active).

Consider `Cc1oc2c(Cl)c(Cl)c(O)c(CN(C)C)c2c1C(=O)c1ccc(Cl)cc1`, for which the inhibition is 26.8% (active). Regarding `CC(C)c1ccc(/C=C2\SC(=S)N(CCC(=O)N3CCCCC3CCO)C2=O)cc1` (centres undefined), the inhibition was 29.9% (active).

Take `COc1ccc(NC(=O)c2cc3c(CO)cnc(C)c3oc2=Nc2cccc(F)c2)c(OC)c1`: the inhibition is 27.9% (active). As to `CC(=O)NC(c1ccco1)c1ccc2cccnc2c1O` (centres undefined), the inhibition was 27.7% (active). In the case of `COc1ccc(/C=C2\CCC/C(=C\C=N\N(C)C)C2=O)cc1`, the inhibition was 29.2% (active). As to `CC1(C)Cc2c(sc(NC(=O)c3ccc(C(=O)c4ccccc4)cc3)c2C(N)=O)C(C)(C)N1`, the inhibition is 34.2% (active). For the molecule `O=C(N/N=C/c1c(O)ccc2ccccc12)c1cccnc1`, the inhibition is 29.9% (active).

Turning to `COc1ccc(C2Oc3ccccc3C3=C2C(c2cccs2)n2ncnc2N3)cc1` (centres undefined), the inhibition was 29.5% (active). On to `Cc1ccc(C(C)C)cc1OCC(=O)Nc1nnc(C2CC2)s1`, for which the inhibition is 33.4% (active). As for `COc1ccc(OC)c2sc(NC(=O)CCS(=O)(=O)c3ccccc3)nc12`, the figure is 23.8% (active). Take `O=C(Oc1ccnc2cc(Cl)ccc12)N1CCCCCC1`: the inhibition is 30% (active). As to `O=C(Nc1ccc(F)c(Cl)c1)Nc1csc2ccccc12`, the inhibition is 35% (active). Take `O=C(N/N=C(\c1ccccc1)c1cccnc1)c1cccc(F)c1`: the inhibition is 33.2% (active). On to `O=C(Nc1nc(-c2ccccn2)cs1)c1cccc(S(=O)(=O)N2CCOCC2)c1`, for which the inhibition is 33.4% (active).
